This passage reports outcome results from PubChem BioAssay.

Potency and affinity values are given separately. Active and inactive are the calls of the source.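 Rule for the calls: active = dose-response curve with midpoint inside the tested range, moderate steepness, significant amplitude and little compound fluorescence or bead-attachment interference; inactive = the rest.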

This assay addresses GTPase HRas (Homo sapiens) (UniProt P01112). In words: activated Ras mutant GTP binding inhibitors, dose response, biochemical, multiplex bead flow cytometry (AID 1341).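 Note: GST-tagged constitutively activated Ras mutant immobilized on beads and multiplexed with other GTPases.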 Conditions: bead-based flow cytometry, Bodipy-FL-GTP binding; series mostly up to 100 µM. A general note: A flow cytometer gives signals particle by particle.
Regarding `O=C(O)c1c(C(F)(F)F)ccnc1SCc1ccccc1`, the result was inactive. Under `Cc1cc(C)n2nc(C(=O)N3CCCC(CNS(=O)(=O)c4cccs4)C3)cc2n1` (centres undefined) stands “inactive”; under `CCC(C)C(=O)Nc1ccc(OC)cc1OC` (centres undefined), “inactive”; under `Cc1ccc(-n2nc3c(SCCN4CCOCC4)nnc(C)c3c2C)cc1`, “inactive”. Turning to `CCCCCn1nc(C(=O)OCC(=O)c2c(N)n(C)c(=O)n(C)c2=O)c2ccccc2c1=O`, the compound was classed as inactive.

Consider `COCCCNc1nc(=S)[nH]c2cc(OC)c(OC)cc12`, for which the compound was classed as inactive. Consider `COc1ccccc1Oc1ccccc1C(=O)O`, for which the result was inactive. For `Cc1nn(CCc2nn[nH]n2)c2nc(-c3ccc(C4CCCCC4)cc3)cc(C(F)(F)F)c12` the value was “inactive”; for `O=c1c2ccc([N+](=O)[O-])cc2ncn1CCOc1ccccc1`, “inactive”. Consider `CSc1nnc(-c2cc(Br)ccc2N=Cc2c(C)[nH]n(-c3ccccc3)c2=O)c(=O)[nH]1`, for which the compound was classed as inactive. For `Cc1ccc(N=Nc2c(N)[nH]n3c(=O)cc(C)nc23)cc1`, the call was inactive. Under `O=C(N/N=C/c1c(O)n(Cc2ccccc2)c(=O)c2ccccc12)c1cccnc1` stands “inactive”; under `CCn1cc(C(=O)OCC(=O)c2cc(C)n(-c3cccc(C(F)(F)F)c3)c2C)c(=O)c2ccc(C)nc21`, “inactive”; under `Cc1sc2ncnc(N/N=C/c3ccc(O)cc3)c2c1C`, “inactive”.

Regarding `O=c1[nH]c2ccc(S(=O)(=O)NCc3ccccc3)cc2[nH]1`, the call was inactive.

Regarding `CCc1ccc(Cn2nnc(C(=O)O)c2C(=O)O)cc1`, the result was inactive. Consider `Cc1cc(NS(=O)(=O)c2ccc(NC(=O)c3cc4c(=O)n5ccccc5nc4s3)cc2)nc(C)n1`, for which the compound was classed as inactive. Regarding `CC(C)N(C)NC(=S)Nc1ccccc1`, the compound was called inactive. As to `C=CC#CC[N+]1(CC#Cc2ccccc2)CCOCC1`, the result was inactive. As to `CC1=C(C(=O)Nc2ccccc2)C(c2ccc(Cl)cc2)n2c(s/c(=C/c3cccc(OCC(=O)O)c3)c2=O)=N1` (centres undefined), the outcome was inactive.

As to `CCOC(=O)c1c(-c2ccccc2)csc1NC(=O)/C(C#N)=C/c1ccc(O)c(OC)c1`, the compound was called inactive. Under `COc1ccc(/C=N/Nc2ncnc3sc4c(c23)CCCC4)cc1O` stands “inactive”. For `Cc1ccc(C)c(OCc2ccc(C(=O)O)o2)c1` the value was “inactive”; for `CCCCNC(=O)c1cc([N+](=O)[O-])[nH]n1`, “inactive”. Take `Cc1ccc(Nc2n[nH]c(C)c2[N+](=O)[O-])c(C)c1`: the compound was classed as inactive. Turning to `O=c1c2ccccc2nc2c3ccccc3c(Cl)nn12`, the outcome was inactive.

Regarding `O=C(O)/C=C/C(=O)Nc1cccnc1`, the call was inactive. For `COc1ccc(/C=C2\SC(=S)N(CCCC(=O)NNC(=O)c3ccccc3O)C2=O)cc1` the value was “inactive”; for `CCC/C(O)=C1\C(=O)CC(C)(C)CC1=Nc1ccccc1OC`, “inactive”. `CC(=O)NC1CC2CCCC(C1)N2C(=O)Nc1ccc(Cl)c(C(F)(F)F)c1` (centres undefined): the outcome was inactive. With `CCCCn1c(O)c(N=NC(=O)c2ccccc2NS(=O)(=O)c2cccs2)c2ccccc21`, the outcome was inactive. Regarding `Cc1c(C(=O)N2CCc3ccccc3C2)oc2ccc(S(=O)(=O)N3CCCCCC3)cc12`, the call was inactive. Regarding `COc1cc2[nH]c(=S)nc(Nc3ccc(NC(C)=O)cc3)c2cc1OC`, the call was inactive.

On to `O=C(CSc1nnc2c(n1)[nH]c1ccccc12)Nc1ccc(S(=O)(=O)Nc2ncccn2)cc1`, for which the call was inactive. For `CCCN1C(=O)/C(=C\C=C2/Sc3ccccc3N2CC)SC1=S` the value was “inactive”; for `C=CCn1c(COc2ccc(F)cc2)nnc1SCC(=O)c1c[nH]c2c(CC)cccc12`, “inactive”. Regarding `O=C(CSc1ccc2nnc(-c3ccccn3)n2n1)Nc1ccc2c(c1)OCO2`, the call was inactive. As to `COc1ccccc1C(=O)Nc1nc(-c2ccc3c(c2)OCCO3)cs1`, the result was inactive. For `COc1ccc(O)c(-c2cc(C(F)(F)C(F)F)nc(-c3ccccc3)n2)c1` the value was “inactive”.
